Results as given in PubChem BioAssay AID1049 (The Scripps Research Institute Molecular Screening Center, 2008).
Hit rate of the full screen: of about 200,000 compounds, about 780 (0.39%) were called active. Rule as the data show it: active = TR-FRET ratio above about 2000; inactive = the rest. For the sample, actives were picked, then their nearest neighbours and some compounds at random.

Test: TR-FRET signal artefacts, primary screen, artefact control for PPARgamma SRC-2 agonist project, biochemical (AID 1049)
Settings: TR-FRET artefact counter-screen; at 8 µM; hits give high values

SMILES	TR-FRET ratio
O=C1NC(c2cccc(Cl)c2)Nc2ccccc21 (configuration not stated)	1540 (inactive)
CCCCN(C(=O)c1ccc(OC(F)(F)F)cc1)c1c(N)n(CCC)c(=O)[nH]c1=O	1420 (inactive)
COc1ccc(C2=NN(c3nc4ccccc4s3)C(=O)C2)cc1	1550 (inactive)
N#CC1(NC(=O)COc2ccc3oc4ccccc4c3c2)CCCCC1	1590 (inactive)
CCN(CC)CCCNC(=O)CCc1ccccc1	1550 (inactive)
O=C(CSc1nc2c(cnn2-c2ccc(F)cc2)c(=O)[nH]1)N1CCCCCC1	1460 (inactive)
O=C(COC(=O)c1c2c(nc3ccccc13)/C(=C\c1cccs1)CCC2)Nc1ccccc1Cl	1590 (inactive)
O=C(O)/C=C/c1ccc(OCCCF)cc1	1530 (inactive)
Cc1nc(-c2ccccc2)sc1-c1nc(-c2ccccc2)ncc1S(=O)(=O)c1ccccc1	1980 (active)
CC(=O)c1ccc(S(=O)(=O)N2CCN(c3nc4c(C)c(C)ccc4cc3C#N)CC2)cc1	2950 (active)
CN(C)C(=O)c1ccc2c(c1)C1C3CCC(C3)C1C(c1ccccc1)N2 (configuration not stated)	1630 (inactive)
CCOc1ncccc1C(=O)OCC(=O)NC1CC1	1600 (inactive)
CSc1ncccc1C(=O)OCc1ccc(Br)cc1	1680 (inactive)
N#Cc1ccc(-c2ccc(Cl)cc2)nc1Oc1ccc(F)cc1	5180 (active)
CC(O)c1cccc(NC(=O)Cc2cccc3ccccc23)c1 (configuration not stated)	1490 (inactive)
NC(=NC(=O)c1ccccc1)N1CCOCC1	1360 (inactive)
Cc1ccc(S(=O)(=O)N2CCOCC2)cc1NC(=O)CSc1nnc(N)s1	1520 (inactive)
NC(=O)CSc1oc(-c2cccs2)nc1S(=O)(=O)c1ccccc1	2010 (active)
COC(=O)CN1C(=O)N/C(=C/c2ccc(OC)c(C)c2OC)C1=O	1240 (inactive)
Cc1ccc(-n2[nH]c(C)c(/C=N/N3C(=O)c4cccc5cccc(c45)C3=O)c2=O)cc1	1510 (inactive)
N#Cc1ccc(-c2ccc(F)cc2)nc1Sc1ccccc1	1500 (inactive)
NC1=NC(=O)C(Cc2cccc(Cl)c2)S1 (configuration not stated)	1490 (inactive)
C/C(CC(=O)NC(C)(C)C)=N\NC(=O)c1ccco1	1540 (inactive)
COC(=O)C(C)NC(=O)COc1ccc2ccccc2c1 (configuration not stated)	1440 (inactive)
COc1ccc(NC(=O)CSc2nc(C)cs2)cc1	1520 (inactive)
Nc1nnc(SCC(=O)Nc2ccc3nc(SCC(=O)Nc4ccccc4)sc3c2)s1	1750 (inactive)
Cc1cc2ccccc2n1CCNC(=O)COc1ccc2ccccc2c1	3050 (active)
